Values joined by “and” are separate entries in the source; they are usually repeats but may differ in a detail not shown here. Identical values can stand only once. Screen size: about 160,000 compounds; about 310 (0.19%) were called active. What follows is part of a selection rich in actives, with near analogues and random picks from the rest. Values without a mark were called inactive. Cut-off read from the data, not from the text of the source: active = inhibition above about 30%; inactive = the rest.

As usually defined, the inhibition is the drop in the measured response relative to a control, in per cent.

In this test the target is 14-3-3 protein gamma (Homo sapiens) (UniProt P61981). Briefly: 14-3-3 gamma/Raf peptide interaction modulators – biochemical, fluorescence polarization, primary screen (AID 422).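 Note: 0% = protein plus tracer without compound and 100% = blank with tracer alone.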 The note with it: FP, 14-3-3gamma / TMR-pS259-Raf peptide binding; at 40 µM; active compounds read high. In general terms: Fluorescence polarisation rises when a labelled molecule tumbles more slowly, as on binding a larger partner.
14-3-3 protein gamma (Homo sapiens), sequence (P61981 whole entry, looked up): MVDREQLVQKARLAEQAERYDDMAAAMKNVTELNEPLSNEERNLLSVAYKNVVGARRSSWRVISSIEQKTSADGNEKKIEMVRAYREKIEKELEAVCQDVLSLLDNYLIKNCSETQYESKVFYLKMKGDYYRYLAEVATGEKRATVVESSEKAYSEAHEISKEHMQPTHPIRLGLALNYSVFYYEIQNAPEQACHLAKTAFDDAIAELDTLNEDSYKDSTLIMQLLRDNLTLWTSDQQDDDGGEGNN
As for `Cc1ccc(-c2nnc(NCc3ccccc3)c3ccccc23)cc1S(=O)(=O)N1CCOCC1`, the inhibition was -13.1%.
For the compound `Cc1c(Cl)cccc1NC(=O)c1cc(S(=O)(=O)N2CCC(C)CC2)ccc1F`, the inhibition is -5.5%.
Then `CCN(CC)C(=O)CSc1nc2ccccc2n1S(=O)(=O)c1cccc([N+](=O)[O-])c1`, with -1.43%; and `COc1ccc(-c2nc(CS(=O)CC(=O)N3CCc4ccccc4C3)c(C)o2)cc1` (stereo unspecified), with -4.26%; and `CC(=O)COc1cc(C)cc2oc(=O)c(Cc3ccccc3)c(C)c12`, with 4.62%.
Then `CCCCc1nc(N)c(C#N)c(-c2ccccc2Cl)c1CCC`, with -5.82%.
Turning to `COc1ccc(CSc2n[nH]c(C)n2)cc1Cl`, the inhibition is -0.37%.
Under `Cc1ccccc1CN1CCN(CC(=O)NCc2cccs2)C1=O` stands -7.12%; under `CCSCCSc1nc(C)cc(C)n1`, -17.9%.
Take `CC1CN(C)C(C)CC1OC(=O)c1ccco1` (stereo unspecified): the inhibition is 34.5% (active).
Then `O=C(NCc1ccco1)c1ccc2c(=O)n(Cc3ccc(Cl)cc3)c(=S)[nH]c2c1`, with -14.3%; and `CCSCCOC(=O)C1=C(C)NC(=O)NC1c1ccc(OC)cc1` (stereo unspecified), with -1.92%; and `CCC(=O)N1CCc2cc(OC)c(OC)cc2C1COc1cccc(C(F)(F)F)c1` (stereo unspecified), with -6%.
Then `COc1ccc(C2C=C(c3ccc(-c4ccccc4)cc3)Nc3ncnn32)cc1` (stereo unspecified), with -7.71%; and `O=c1cc(-c2ccccc2)nc(SCCOc2ccc(Cl)cc2)[nH]1`, with -2.33%.
Then `COC(=O)c1ccccc1NC(=O)CCCn1nc([N+](=O)[O-])c(Cl)c1C`, with -3.89%; and `O=C(CCS(=O)(=O)c1nc(-c2cccs2)cc(C(F)(F)F)n1)Nc1cc(Cl)ccc1O`, with -33.5%; and `COc1ccc(-n2ncc3c(N4CCCc5ccccc54)ncnc32)cc1`, with 43.9% (active).
On to `O=C(COc1ccc(C2CCCCC2)cc1)Nc1ccc(-c2nc3ncccc3o2)cc1`, for which the inhibition is -12.3%.
Under `COc1cc(NS(=O)(=O)c2c(C)n[nH]c2C)cc(OC)c1` stands -0.99%; under `O=C(O)c1ccc(N2NC(c3ccccc3)=CC2O)cc1` (stereo unspecified), -4.41%; under `O=C(Oc1ccc(C2NC(=O)c3c(sc4c3CCCC4)N2)cc1)c1ccccc1` (stereo unspecified), -5.95%.
For the compound `CC(=O)CCC=C(C)CCC=C(C)C`, the inhibition was -6.82%.
Then `COc1cc2ccccc2cc1C(=O)NCCc1ccccc1`, with 76% (active); and `CCN(CC)c1ccc2cc(C(N)=O)c(=Nc3ccc(C(N)=O)cc3)oc2c1`, with 3.05%.
With `O=C(CCSCc1cccc(F)c1)N1CCc2ccccc21`, the inhibition is -8.82%.
Then `CC(C)CCNC(=O)c1ccc2c(c1)N(Cc1ccccc1)C(=O)CS2`, with 3.32%; and `Cc1ccc(Cl)cc1N1C(=O)C(N2C(=O)c3ccc([N+](=O)[O-])cc3C2=O)C1c1cccc(F)c1` (stereo unspecified), with -4.78%.
Then `CSCCC(NS(=O)(=O)c1cccs1)C(=O)Nc1ccc(F)cc1` (stereo unspecified), with -1.64%; and `CCCCNC(=O)C1CCC(=O)N1CCc1ccccc1` (stereo unspecified), with -1.84%.
Under `COc1ncnc2c1N=C1CC(C)(C)CC(N)=C1S2` stands 56.3% (active).
Regarding `CCc1sc(-c2cc3cccc(OC)c3oc2=O)nc1-c1ccc(C)cc1`, the inhibition was -56.6%.
Then `O=C(Nc1nc2ccccc2n1CCOc1ccccc1)c1cccs1`, with 8.38%.
Under `CCCOc1ccccc1C1NC(=O)NC(C)=C1C(=O)OCC1CCCO1` (stereo unspecified) stands 3.08%.
Then `Cc1cc(OCC(=O)Nc2ncc(S(=O)(=O)c3ccc([N+](=O)[O-])cc3)s2)cc(C)c1Cl`, with -4.64%.
Turning to `C(=N\n1cnnc1)/c1cccnc1`, the inhibition was -6.33%.
Then `CC1CC(C)CN(CCCNC(=O)C2c3ccccc3C(=O)N(C)C2c2cccs2)C1` (stereo unspecified), with 4.52%; and `Cc1cc(NCCN2CCCCCC2)n2c(nc3ccccc32)c1C#N`, with -60.5%; and `CSc1ccc(-c2nc3ccc(Cl)cn3c2Nc2ccc3c(c2)OCO3)cc1`, with -19%.
On to `CC(C)(C)c1ccc(C(=O)NCc2n[nH]c(=S)n2-c2cccc(C(F)(F)F)c2)cc1`, for which the inhibition was 4.88%.
Under `O=[N+]([O-])c1ccc(N2CCN(S(=O)(=O)c3ccc4ccccc4c3)CC2)cc1NCc1ccco1` stands -5.05%; under `O=C(OCC(=O)N1CCCC1)c1ccco1`, -8.04%.
As to `CCN(CC)c1ccc2cc(C(=O)O)c(=O)oc2c1`, the inhibition is -6.88%.
As for `S=c1[nH]nc(-c2cccs2)n1Cc1ccc2c(c1)OCO2`, the inhibition was -5.66%.
Then `COc1ccc2cc(-c3nnc(Nc4ccccc4F)s3)c(=O)oc2c1`, with -11.4%; and `O=S(=O)(Nc1ccccn1)c1ccccc1`, with -1.79%.
Consider `CC(=O)Nc1ccccc1Sc1ccc2c3c(cccc13)C(=O)N(c1ccc(C)cc1)C2=O`, for which the inhibition is -10.1%.
Regarding `COc1cc([N+](=O)[O-])ccc1NC(=O)C1CC(=O)NC(=Nc2ccc(C)cc2)S1` (stereo unspecified), the inhibition is 1.95%.
For the compound `CN1C(=O)c2ccccc2C(C(=O)N2CCC(Cc3ccccc3)CC2)C1c1c[nH]c2ccccc12` (stereo unspecified), the inhibition is 6.73%.
Under `O=C(c1ccco1)N1CCN(c2ccc([N+](=O)[O-])c(NCc3cccnc3)c2)CC1` stands 46.1% (active); under `O=C1c2cccc3cccc(c23)C(=O)N1c1cccc(O)c1`, -4.23%.
Then `O=C(Nc1c2c(nn1-c1ccc(F)cc1)CSC2)c1cccc(F)c1`, with -4.31%; and `O=C1NC(c2ccc(Cl)cc2)C(C(=O)c2ccccc2)C(O)(C(F)(F)F)N1` (stereo unspecified), with 9.54%.
In the case of `COc1cc2c(cc1OC)C(COc1ccc3c(C)cc(=O)oc3c1)N(C(=O)c1cc(C)cc(C)c1)CC2` (stereo unspecified), the inhibition was -4.93%.
Then `O=C(Nc1cccc(-c2nc3ccccc3s2)c1)c1cccnc1Cl`, with -17.9%; and `O=c1c2ccc(-c3ncc(-c4ccccc4)o3)c3cccc(c32)c2nc3cccc4cccc(c43)n12`, with -3.12%.
Under `Cc1cccc(-n2ncc3c(N4CCc5ccccc54)ncnc32)c1` stands -10.6% and 1.75%; under `Cc1ccc2nc3c(nc2c1)C(=O)c1ccccc1C3=O`, -16.2%.
Then `O=C1Nc2ccccc2C1=Nc1ccc(O)cc1`, with 87.3% (active).
`Cc1cc(N2CC(C)CC(C)C2)nc2ccc([N+](=O)[O-])cc12` (stereo unspecified): the inhibition is -9.05%.
Under `O=C(Nc1ccccc1C(F)(F)F)c1ccc(SC2CCCCC2)c([N+](=O)[O-])c1` stands -3.43%; under `COc1ccc(C2C(C(=O)c3cccs3)=C(O)C(=O)N2CCN(C)C)cc1` (stereo unspecified), 11.4%.
Then `O=C(Cn1cnc([N+](=O)[O-])c1)C1CC1`, with 7.38%.
Under `Cc1ccc(-c2cc(C(=O)OCC(C)C)c3cc(C)ccc3n2)cc1` stands 3.92%.
Take `COc1ccc(CN2CCN(S(=O)(=O)c3cc(Br)c(Br)s3)CC2)c(OC)c1OC`: the inhibition is -1%.
Then `CCc1ccc2oc(-c3cc(NC(=O)c4ccc(OC)cc4)ccc3Cl)nc2c1`, with -44.5%; and `CCC(C)Nc1ncnc2c1cnn2-c1cccc(C)c1` (stereo unspecified), with 2.9%.
Then `CCc1ccccc1NC(=O)c1cc2cc3ccc(OC)cc3nc2o1`, with 17.8%; and `S=c1[nH]ncn1-c1cccnc1`, with 40.8% (active).
Under `O=C(O)c1c[nH]c2ccc(S(=O)(=O)N3CCN(c4cccc(Cl)c4)CC3)cc2c1=O` stands -20.1%.
Regarding `Cc1[nH]c2ccccc2c1C(=O)CSc1nc2ccccc2s1`, the inhibition is -9.51%.
Under `COC(=O)C1=CN(C)C=C(C(=O)OC)C1c1cc(OC)ccc1OC` stands 1.92%.
Then `COc1cc(OC)c(C2C(C(=O)O)c3cc(OC)c(OC)cc3C(=O)N2C)cc1OC` (stereo unspecified), with 4.71%.
Under `CCOC(=O)c1sc2ncnc(N3CCCC(C(=O)OCC)C3)c2c1C` (stereo unspecified) stands -2.94%; under `CC1=C(C(=O)OCCc2ccccc2)C(c2cccc([N+](=O)[O-])c2)NC(=O)N1` (stereo unspecified), -4.75%; under `O=C(CCCOc1ccc(Br)cc1)Nc1ncc(Cc2ccc(F)cc2)s1`, -2.12%.
Regarding `CCC(C(=O)Nc1c2c(nn1-c1ccc([N+](=O)[O-])cc1)CSC2)c1ccccc1` (stereo unspecified), the inhibition is -13.7%.
`Cc1cc2c(c(=O)[nH]1)C(=O)NC2=O`: the inhibition is -1.31%.
Under `CCN(CC)c1ccc2cc(C(=O)NC(C)=O)c(=Nc3ccccc3OC)oc2c1` stands 133% (active); under `CCOC(=O)c1ccc(N2C(=O)C3CCCCC3C2=O)cc1` (stereo unspecified), -3.67%; under `Cc1ccc(-c2nc3ccccc3c(C(=O)O)c2C)s1`, -5.29%.
Then `CC1CC(C)CN(C(=O)c2cc3c(=O)oc4ccccc4c3s2)C1` (stereo unspecified), with -6.3%.
Under `Cc1sc(NC(=O)c2cc(=O)c3ccccc3o2)nc1-c1ccccc1` stands 0.55%; under `O=C(Nc1cccc2c1C(=O)c1ccccc1C2=O)c1ccccc1Br`, -33.2%.
Consider `CC(C)(c1ccc(NC(=O)C(F)(F)F)cc1)c1ccc(NC(=O)C(F)(F)F)cc1`, for which the inhibition was -13.8%.
For `COc1ccccc1CNC(=O)c1cc(-c2ccc(Br)s2)nc2ccccc12`, the inhibition is -1.85%.
Under `CCOCCn1cnc2sc(C(=O)N3CCN(c4ccccn4)CC3)c(C)c2c1=O` stands 1.28%; under `Cc1ccc2c(c1)-c1cccc3cccc(c13)C2=O`, 3.94%.
Then `CN1CCc2c(n(-c3ccccc3)c3ccccc23)C1=O`, with -14.8%; and `O=C(NC1CCCCCCCCCCC1)c1cnc2n(c1=O)CCS2`, with -1.96%.
Under `COc1ccc(CN2C(=O)CCC2(C)C(=O)NC2CCCCCC2)c(OC)c1` (stereo unspecified) stands -7.62%.

For the origin of these results see PubChem BioAssay AID422 (Emory University Molecular Libraries Screening Center, 2006).
